From PubChem BioAssay (NCI)
This is part of a sample that, as a whole, favours compounds with a hit. Of some 83,000 tested, about 20% had one in any assay.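 Percent growth is the endpoint: 0 to 100 indicates growth inhibition (40 means 60% inhibition), 0 means no net growth, and negative values indicate cell death.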 Unmarked numbers belong to inactive results. Activity calls are given as the source filed them. How the source made its calls: active means growth percent below 10; inactive means the rest.

Tests used:
Test in all cases: NCI-60 one-dose screen, 48 h (100 = growth as untreated, 0 = no growth, -100 = all killed)
Conditions in all cases: 10 µM unless noted
[1] = tested on: RPMI-8226 leukemia
[2] = tested on: OVCAR-8 ovarian
[3] = tested on: OVCAR-5 ovarian
[4] = tested on: OVCAR-4 ovarian
[5] = tested on: SK-OV-3 ovarian
[6] = tested on: IGROV1 ovarian
[7] = tested on: OVCAR-3 ovarian
[8] = tested on: HS 578T breast
[9] = tested on: NCI/ADR-RES ovarian
[10] = tested on: T-47D breast
[11] = tested on: MDA-MB-435 melanoma
[12] = tested on: SW-620 colon
[13] = tested on: MCF7 breast
[14] = tested on: HCT-116 colon
[15] = tested on: HCC-2998 colon
[16] = tested on: KM12 colon
[17] = tested on: MDA-MB-468 breast

## CC(=O)N1CCN(Cc2ccc3c(NNC(=O)c4cnccn4)nc4cc(F)ccc4n23)CC1
[1]
  growth: 25.7%
[2]
  growth: 17.2%
[3]
  growth: 50.1%
[4]
  growth: 32.6%
[5]
  growth: 25%
[6]
  growth: 28.2%
[7]
  growth: 56.7%
[8]
  growth: 56.3%
[9]
  growth: 7.69% (active)
[10]
  growth: 16.4%
[11]
  growth: 37.4%
[12]
  growth: 38.8%
[13]
  growth: 16.4%
[14]
  growth: 19.5%
[15]
  growth: 61.3%
[16]
  growth: 32.6%
[17]
  growth: 6.88% (active)

## O=C(Nc1ccc(C(F)(F)F)cc1)Nc1ccc2oc(=O)ccc2c1
[1]
  growth: -20.4% (active)
[2]
  growth: 15.7%
[3]
  growth: 39.5%
[4]
  growth: 41.7%
[5]
  growth: 16%
[6]
  growth: 33%
[7]
  growth: 26.7%
[8]
  growth: 49.7%
[9]
  growth: 12.4%
[10]
  growth: 19%
[11]
  growth: 24.1%
[12]
  growth: 31.2%
[13]
  growth: 2.63% (active)
[14]
  growth: 8.31% (active)
[15]
  growth: 32.5%
[16]
  growth: 16%
[17]
  growth: 5% (active)

## NS(=O)(=O)c1ccc(-n2cc(-c3cccc(NC(=O)c4ccc(Cl)c(C(F)(F)F)c4)c3)nn2)cc1
[1]
  growth: 46.3%
[2]
  growth: -60.8% (active)
[3]
  growth: 28.6%
[4]
  growth: 44.7%
[5]
  growth: 55.7%
[6]
  growth: 58.6%
[7]
  growth: -4.74% (active)
[8]
  growth: 32.1%
[9]
  growth: 78.2%
[10]
  growth: -11.1% (active)
[11]
  growth: 47.2%
[12]
  growth: 42%
[13]
  growth: 1.38% (active)
[14]
  growth: 26.2%
[15]
  growth: 41.8%
[16]
  growth: 5.73% (active)
[17]
  growth: -0.759% (active)

## COc1ccc(-c2nnc3ccc(N/N=C/c4ccc(C)cc4)nn23)cc1
[1]
  growth: 94%
[2]
  growth: 41.4%
[3]
  growth: 115%
[5]
  growth: 79.8%
[6]
  growth: 100%
[7]
  growth: 15.6%
[8]
  growth: 29.1%
[9]
  growth: 25.8%
[10]
  growth: 76%
[11]
  growth: 64.7%
[12]
  growth: 92.1%
[13]
  growth: 57.2%
[14]
  growth: 78.8%
[15]
  growth: 79.1%
[16]
  growth: 68.1%
[17]
  growth: 89.4%

## C/C(=N\Nc1ccc(S(N)(=O)=O)cc1)c1ccc(N=Nc2c(Nc3ccccc3)[nH][nH]c2=O)cc1
[1]
  growth: 3.47% (active)
[2]
  growth: -20.2% (active)
[3]
  growth: 58.3%
[4]
  growth: 42.6%
[6]
  growth: 43.3%
[7]
  growth: -2.25% (active)
[8]
  growth: 21.5%
[9]
  growth: 89.6%
[10]
  growth: -30.8% (active)
[11]
  growth: -13.6% (active)
[12]
  growth: 18.1%
[13]
  growth: -31.2% (active)
[14]
  growth: 0.299% (active)
[15]
  growth: -24.6% (active)
[16]
  growth: 3.69% (active)
[17]
  growth: -35.6% (active)

## O=C1Nc2ccc([N+](=O)[O-])cc2C1=Nc1ccccc1
[1]
  growth: 121%
[2]
  growth: 106%
[3]
  growth: 103%
[4]
  growth: 113%
[5]
  growth: 113%
[6]
  growth: 98.6%
[7]
  growth: 95.3%
[8]
  growth: 97.9%
[9]
  growth: 103%
[10]
  growth: 84.1%
[11]
  growth: 111%
[13]
  growth: 85.4%
[14]
  growth: 106%
[15]
  growth: 112%
[16]
  growth: 105%
[17]
  growth: 109%

## COc1ccc(C(=O)/C=C/c2ccc3ccccc3c2)cc1S(N)(=O)=O
[1]
  growth: -17.5% (active)
[2]
  growth: -60.6% (active)
[3]
  growth: -43.4% (active)
[5]
  growth: 22.5%
[6]
  growth: -8.23% (active)
[7]
  growth: -41.9% (active)
[8]
  growth: 68.8%
[9]
  growth: 18.9%
[10]
  growth: -39.5% (active)
[11]
  growth: 1.97% (active)
[12]
  growth: -42.8% (active)
[13]
  growth: -75.2% (active)
[14]
  growth: -97.8% (active)
[15]
  growth: -76.9% (active)
[16]
  growth: -74% (active)

## CN1CCN(c2ccc(C(=O)/C=C/c3ccc(Br)cc3)cc2)CC1
[1]
  growth: -0.714% (active)
[2]
  growth: 2.63% (active)
[3]
  growth: 39.5%
[4]
  growth: 61%
[5]
  growth: 15.8%
[6]
  growth: 39.4%
[7]
  growth: 17.7%
[8]
  growth: 89.6%
[9]
  growth: 45.1%
[10]
  growth: 15.2%
[11]
  growth: 22.5%
[12]
  growth: 19.4%
[13]
  growth: 6.72% (active)
[14]
  growth: 7.41% (active)
[15]
  growth: 14.7%
[16]
  growth: 10.6%
[17]
  growth: -1.53% (active)

## COc1ccc(C(=O)Nc2n[nH]c(Nc3ccccc3)c2C#N)cc1
[1]
  growth: 133%
[2]
  growth: 111%
[3]
  growth: 97.6%
[4]
  growth: 118%
[5]
  growth: 119%
[6]
  growth: 105%
[7]
  growth: 111%
[8]
  growth: 114%
[9]
  growth: 109%
[10]
  growth: 113%
[11]
  growth: 118%
[12]
  growth: 102%
[13]
  growth: 94.8%
[14]
  growth: 105%
[15]
  growth: 120%
[16]
  growth: 112%
[17]
  growth: 112%
